According to the supplement of paper PMC10849652:
Targets with a hit are over-represented here; the source holds about 7,900 in all. About 0.6% of all pairs of compound and target were hits.

Assays:
Test in all cases: log2 fold change, soluble protein after heating vs DMSO (PISA); higher = thermal stabilisation; K562 cells, 10 uM, 30 min; active = over 0.2 and 3.5 SD of the protein, either way, in both replicates (recomputed)
saracatinib = compound: CN1CCN(CCOc2cc(OC3CCOCC3)c3c(Nc4c(Cl)ccc5c4OCO5)ncnc3c2)CC1 [saracatinib]
Summary of the method: (§1)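 Values are thermal stability changes relative to control samples and are taken from duplicates. They are stated as log2 fold changes. Before quantification by TMTpro 16plex LC-MS/MS with equalised channel sums, K562 cells at 2×10^6 cells/mL were treated with 10 μM compound for 30 min, heated in aliquots for 3 min across 48°C-58°C, pooled, extracted in PBS with 0.5% NP-40 at 4°C, and centrifuged at 21,000xg for 90 min to give the soluble supernatant.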

sotrastaurin = compound: CN1CCN(c2nc(C3=C(c4c[nH]c5ccccc45)C(=O)NC3=O)c3ccccc3n2)CC1 [sotrastaurin]
Summary of the method: as §1

alvocidib = compound: CN1CC[C@H](c2c(O)cc(O)c3c(=O)cc(-c4ccccc4Cl)oc23)[C@H](O)C1 [alvocidib]
Summary of the method: as §1

Tubastatin A = compound: CN1CCc2c(c3ccccc3n2Cc2ccc(C(=O)NO)cc2)C1 [Tubastatin A]
Summary of the method: as §1

[1] = compound: CNC(=O)C1=CC=CC=C1NC2=NC(=NC=C2Cl)NC3=C(C=C(C=C3)N4CCOCC4)OC
Summary of the method: as §1

defactinib = compound: CNC(=O)c1ccc(Nc2ncc(C(F)(F)F)c(NCc3nccnc3N(C)S(C)(=O)=O)n2)cc1 [defactinib]
Summary of the method: as §1

rucaparib = compound: CNCc1ccc(-c2[nH]c3cc(F)cc4c3c2CCNC4=O)cc1 [rucaparib]
Summary of the method: as §1

[2] = compound: CNc1nc(-c2ccc3c(N)n[nH]c3c2)cc(N2C[C@@H](C(=O)NC3CCCCC3)CC[C@H]2C)n1
Summary of the method: as §1

encorafenib = compound: COC(=O)N[C@@H](C)CNc1nccc(-c2cn(C(C)C)nc2-c2cc(Cl)cc(NS(C)(=O)=O)c2F)n1 [encorafenib]
Summary of the method: as §1

[3] = compound: COC(=O)[C@H](CCSC)NC(=O)C1=C(C=C(C=C1)NC[C@H](CS)N)C2=CC=CC=C2
Summary of the method: as §1

[4] = compound: COC1=CC=C(C=C1)CN2C=CC3=C2C=C(C=C3)C(=O)NO
Summary of the method: as §1

filanesib = compound: CON(C)C(=O)N1N=C(c2cc(F)ccc2F)S[C@@]1(CCCN)c1ccccc1 [filanesib]
Summary of the method: as §1

zotarolimus = compound: CO[C@H]1C[C@@H]2CC[C@@H](C)[C@@](O)(O2)C(=O)C(=O)N2CCCC[C@H]2C(=O)O[C@H]([C@H](C)C[C@@H]2CC[C@H](n3cnnn3)[C@H](OC)C2)CC(=O)[C@H](C)/C=C(\C)[C@@H](O)[C@@H](OC)C(=O)[C@H](C)C[C@H](C)/C=C/C=C/C=C/1C [zotarolimus]
Summary of the method: as §1

idasanutlin = compound: COc1cc(C(=O)O)ccc1NC(=O)[C@@H]1N[C@@H](CC(C)(C)C)[C@](C#N)(c2ccc(Cl)cc2F)[C@H]1c1cccc(Cl)c1F [idasanutlin]
Summary of the method: as §1

alisertib = compound: COc1cc(Nc2ncc3c(n2)-c2ccc(Cl)cc2C(c2c(F)cccc2OC)=NC3)ccc1C(=O)O [alisertib]
Summary of the method: as §1

[5] = compound: COc1cc2nc(-c3cc(F)ccc3O)nc(N[C@@H]3CNC[C@H]3C(C)(C)O)c2cc1OC
Summary of the method: as §1

gefitinib = compound: COc1cc2ncnc(Nc3ccc(F)c(Cl)c3)c2cc1OCCCN1CCOCC1 [gefitinib]
Summary of the method: as §1

[6] = compound: COc1cccc2cc(-c3nc([C@H]4CC[C@H](C(=O)O)CC4)n4ncnc(N)c34)[nH]c12
Summary of the method: as §1

lapatinib = compound: CS(=O)(=O)CCNCc1ccc(-c2ccc3ncnc(Nc4ccc(OCc5cccc(F)c5)c(Cl)c4)c3c2)o1 [lapatinib]
Summary of the method: as §1

pictilisib = compound: CS(=O)(=O)N1CCN(Cc2cc3nc(-c4cccc5[nH]ncc45)nc(N4CCOCC4)c3s2)CC1 [pictilisib]
Summary of the method: as §1

Measured: log2 fold change

WDR41 (UniProt Q9HAD4)
inactive: saracatinib 0.071 | sotrastaurin -0.037 | alvocidib -0.014 | Tubastatin A -0.054 | [1] -0.046 | defactinib -0.007 | rucaparib 0.015 | [2] -0.031 | encorafenib 0.008 | [3] 0.036 | [4] 0.025 | filanesib -0.154 | zotarolimus -0.007 | idasanutlin -0.031 | alisertib -0.072 | [5] -0.254 | gefitinib -0.002 | [6] 0.014 | lapatinib 0.049 | pictilisib -0.056

TTI1 (UniProt O43156)
Chain of UniProt O43156 (O43156 whole entry, looked up): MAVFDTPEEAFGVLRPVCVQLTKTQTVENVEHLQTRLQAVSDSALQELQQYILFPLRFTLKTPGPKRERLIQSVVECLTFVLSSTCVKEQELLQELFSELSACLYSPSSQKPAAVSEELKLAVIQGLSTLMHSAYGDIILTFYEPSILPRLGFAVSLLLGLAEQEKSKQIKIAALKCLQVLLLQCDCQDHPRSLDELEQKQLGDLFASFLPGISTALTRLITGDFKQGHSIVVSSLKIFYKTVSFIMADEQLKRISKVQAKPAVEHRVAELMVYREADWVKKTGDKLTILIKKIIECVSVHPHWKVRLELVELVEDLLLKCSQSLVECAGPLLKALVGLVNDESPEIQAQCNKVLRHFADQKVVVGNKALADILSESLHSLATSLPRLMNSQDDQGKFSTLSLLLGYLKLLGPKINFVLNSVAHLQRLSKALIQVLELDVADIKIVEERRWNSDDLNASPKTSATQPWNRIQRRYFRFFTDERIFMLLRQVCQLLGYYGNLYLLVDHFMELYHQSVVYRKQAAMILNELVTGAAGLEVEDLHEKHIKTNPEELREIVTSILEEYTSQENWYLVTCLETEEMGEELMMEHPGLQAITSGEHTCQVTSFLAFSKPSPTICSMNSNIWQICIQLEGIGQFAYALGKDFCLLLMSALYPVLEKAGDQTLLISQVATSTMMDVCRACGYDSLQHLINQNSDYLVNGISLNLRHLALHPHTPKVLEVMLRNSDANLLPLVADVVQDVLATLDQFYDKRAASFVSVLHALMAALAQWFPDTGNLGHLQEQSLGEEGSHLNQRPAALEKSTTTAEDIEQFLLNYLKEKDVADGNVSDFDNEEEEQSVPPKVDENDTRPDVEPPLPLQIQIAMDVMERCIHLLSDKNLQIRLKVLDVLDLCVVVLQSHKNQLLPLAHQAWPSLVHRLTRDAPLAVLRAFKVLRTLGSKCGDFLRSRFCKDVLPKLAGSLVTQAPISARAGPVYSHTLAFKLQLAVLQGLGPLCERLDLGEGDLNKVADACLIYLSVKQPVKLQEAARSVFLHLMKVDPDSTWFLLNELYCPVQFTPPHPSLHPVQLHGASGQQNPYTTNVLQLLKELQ
inactive: saracatinib -0.065 | sotrastaurin -0.128 | alvocidib 0.017 | Tubastatin A -0.007 | [1] -0.058 | defactinib -0.046 | rucaparib 0.237 | [2] 0.053 | encorafenib 0.068 | [3] 0.004 | [4] -0.031 | filanesib 0.081 | zotarolimus 0.091 | idasanutlin -0.097 | alisertib -0.112 | [5] 0.02 | gefitinib -0.057 | [6] -0.019 | lapatinib -0.008 | pictilisib 0.049

TMEM106B (UniProt Q9NUM4)
Chain of UniProt Q9NUM4 (Q9NUM4 whole entry, looked up): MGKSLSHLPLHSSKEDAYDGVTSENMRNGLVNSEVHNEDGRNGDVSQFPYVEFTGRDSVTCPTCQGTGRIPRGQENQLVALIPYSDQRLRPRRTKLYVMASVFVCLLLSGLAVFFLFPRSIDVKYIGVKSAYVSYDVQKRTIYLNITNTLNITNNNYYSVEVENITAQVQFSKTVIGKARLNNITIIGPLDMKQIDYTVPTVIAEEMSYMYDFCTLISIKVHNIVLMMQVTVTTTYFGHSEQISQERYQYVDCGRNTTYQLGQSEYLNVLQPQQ
inactive: saracatinib 0.123 | sotrastaurin 0.027 | alvocidib 0.02 | Tubastatin A -0.121 | [1] -0.037 | defactinib 0.021 | rucaparib -0.007 | [2] -0.145 | encorafenib -0.037 | [3] -0.059 | [4] 0.021 | filanesib 0.06 | zotarolimus -0.082 | idasanutlin -0.032 | alisertib -0.012 | [5] -0.027 | gefitinib 0.04 | [6] 0.057 | lapatinib -0.005 | pictilisib 0.027

USP48 isoform 8 (UniProt Q86UV5)
inactive: saracatinib -0.037 | sotrastaurin -0.403 | alvocidib -0.358 | Tubastatin A 0.197 | [1] 0.016 | defactinib -0.462 | rucaparib -0.085 | [2] -0.044 | encorafenib 0.065 | [3] -0.081 | [4] 0.155 | filanesib -0.075 | zotarolimus 0.089 | idasanutlin -0.03 | alisertib 0.12 | [5] -0.267 | gefitinib 0.093 | [6] -0.018 | lapatinib 0.002 | pictilisib 0.016

TPP1 (UniProt O14773)
inactive: saracatinib -0.008 | sotrastaurin -0.005 | alvocidib -0.005 | Tubastatin A 0.005 | [1] 0.007 | defactinib 0.049 | rucaparib -0.013 | [2] -0.013 | encorafenib 0.018 | [3] 0.011 | [4] 0.024 | filanesib -0.175 | zotarolimus 0 | idasanutlin -0.008 | alisertib 0.168 | [5] -0.072 | gefitinib -0.039 | [6] 0.087 | lapatinib -0.026 | pictilisib 0.011

UBE2Q1 (UniProt Q7Z7E8)
Chain of UniProt Q7Z7E8 (Q7Z7E8 whole entry, looked up): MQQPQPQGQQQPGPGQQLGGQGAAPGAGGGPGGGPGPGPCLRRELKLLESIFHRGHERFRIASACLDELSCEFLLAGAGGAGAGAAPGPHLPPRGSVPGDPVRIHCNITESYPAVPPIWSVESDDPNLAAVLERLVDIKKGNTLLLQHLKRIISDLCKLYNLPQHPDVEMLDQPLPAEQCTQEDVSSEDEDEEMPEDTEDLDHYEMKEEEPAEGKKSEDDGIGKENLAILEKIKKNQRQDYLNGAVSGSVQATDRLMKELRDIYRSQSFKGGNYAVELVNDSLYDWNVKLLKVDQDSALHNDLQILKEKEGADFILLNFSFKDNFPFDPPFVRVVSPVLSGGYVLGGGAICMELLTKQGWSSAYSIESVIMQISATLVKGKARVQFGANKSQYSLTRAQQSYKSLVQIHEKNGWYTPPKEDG
inactive: saracatinib -0.023 | sotrastaurin -0.001 | alvocidib -0.069 | Tubastatin A 0.027 | [1] 0.05 | defactinib -0.143 | rucaparib -0.008 | [2] 0.048 | encorafenib 0.04 | [3] -0.017 | [4] -0.09 | filanesib -0.042 | zotarolimus 0.022 | idasanutlin 0.006 | alisertib -0.055 | [5] 0.012 | gefitinib -0.02 | [6] -0.044 | lapatinib 0.01 | pictilisib 0.039

TXNL1 (UniProt O43396)
Chain of UniProt O43396 (O43396 whole entry, looked up): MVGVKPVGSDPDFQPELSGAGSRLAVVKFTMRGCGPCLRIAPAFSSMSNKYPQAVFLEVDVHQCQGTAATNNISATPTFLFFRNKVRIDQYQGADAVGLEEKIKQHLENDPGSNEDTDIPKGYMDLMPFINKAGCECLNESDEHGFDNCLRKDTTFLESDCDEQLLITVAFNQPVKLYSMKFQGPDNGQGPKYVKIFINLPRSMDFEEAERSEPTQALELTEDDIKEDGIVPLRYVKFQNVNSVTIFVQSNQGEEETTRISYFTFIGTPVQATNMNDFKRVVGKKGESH
inactive: saracatinib -0.008 | sotrastaurin -0.068 | alvocidib -0.1 | Tubastatin A 0.215 | [1] 0.034 | defactinib -0.085 | rucaparib 0.019 | [2] 0.024 | encorafenib 0.062 | [3] -0.045 | [4] 0.169 | filanesib 0.075 | zotarolimus 0.047 | idasanutlin -0.003 | alisertib -0.005 | [5] 0.084 | gefitinib 0.05 | [6] -0.001 | lapatinib 0.006 | pictilisib 0.017

TXNIP (UniProt Q9H3M7)
inactive: saracatinib -0.074 | sotrastaurin 0 | alvocidib -0.307 | Tubastatin A 0.06 | [1] 0.179 | defactinib -0.085 | rucaparib -0.026 | [2] 0.243 | encorafenib 0.01 | [3] 0.07 | [4] -0.013 | filanesib -0.148 | zotarolimus 0.172 | idasanutlin 0.035 | alisertib -0.198 | [5] -0.074 | gefitinib 0.002 | [6] -0.119 | lapatinib 0.228 | pictilisib 0.142

UBLCP1 (UniProt Q8WVY7)
Chain of UniProt Q8WVY7 (Q8WVY7 whole entry, looked up): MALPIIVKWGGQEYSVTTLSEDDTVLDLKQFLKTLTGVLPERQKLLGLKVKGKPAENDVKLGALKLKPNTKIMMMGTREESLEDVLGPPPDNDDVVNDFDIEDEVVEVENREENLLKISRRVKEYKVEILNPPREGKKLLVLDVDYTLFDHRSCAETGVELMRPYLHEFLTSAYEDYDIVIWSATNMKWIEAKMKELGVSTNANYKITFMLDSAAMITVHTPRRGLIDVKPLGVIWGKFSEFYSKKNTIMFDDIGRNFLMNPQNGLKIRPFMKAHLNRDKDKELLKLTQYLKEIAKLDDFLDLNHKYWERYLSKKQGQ
inactive: saracatinib 0.036 | sotrastaurin -0.032 | alvocidib 0.024 | Tubastatin A 0.147 | [1] 0.027 | defactinib -0.016 | rucaparib -0.068 | [2] -0.038 | encorafenib 0.088 | [3] -0.034 | [4] -0.046 | filanesib -0.001 | zotarolimus -0.008 | idasanutlin -0.013 | alisertib 0.028 | [5] 0.181 | gefitinib 0.044 | [6] -0.034 | lapatinib 0.021 | pictilisib 0.028

UFM1 (UniProt P61960)
Chain of UniProt P61960 (P61960 whole entry, looked up): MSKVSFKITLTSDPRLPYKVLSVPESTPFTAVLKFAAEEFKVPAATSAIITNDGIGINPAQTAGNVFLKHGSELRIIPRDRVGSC
inactive: saracatinib 0.028 | sotrastaurin -0.004 | alvocidib -0.262 | Tubastatin A 0.097 | [1] 0.026 | defactinib -0.066 | rucaparib -0.119 | [2] -0.013 | encorafenib 0.029 | [3] -0.031 | [4] 0.048 | filanesib -0.08 | zotarolimus -0.139 | idasanutlin 0.28 | alisertib -0.001 | [5] 0.01 | gefitinib 0.069 | [6] 0.055 | lapatinib -0.002

TMEM9 (UniProt Q9P0T7)
Chain of UniProt Q9P0T7 (Q9P0T7 whole entry, looked up): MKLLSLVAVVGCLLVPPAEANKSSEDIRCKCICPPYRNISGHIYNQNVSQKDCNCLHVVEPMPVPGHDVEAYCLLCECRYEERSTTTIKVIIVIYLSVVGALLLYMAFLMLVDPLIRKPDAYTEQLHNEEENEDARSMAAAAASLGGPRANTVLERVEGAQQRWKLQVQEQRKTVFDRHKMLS
inactive: saracatinib 0.051 | sotrastaurin -0.025 | alvocidib -0.068 | Tubastatin A 0.016 | [1] 0.004 | defactinib -0.014 | rucaparib 0.003 | [2] 0.033 | encorafenib 0.033 | [3] 0.004 | [4] -0.085 | filanesib -0.078 | zotarolimus 0.081 | idasanutlin 0.006 | alisertib -0.081 | [5] -0.178 | gefitinib -0.007 | [6] 0.052 | lapatinib 0.04 | pictilisib 0.036

UTP14A (UniProt Q9BVJ6)
Chain of UniProt Q9BVJ6 (Q9BVJ6 whole entry, looked up): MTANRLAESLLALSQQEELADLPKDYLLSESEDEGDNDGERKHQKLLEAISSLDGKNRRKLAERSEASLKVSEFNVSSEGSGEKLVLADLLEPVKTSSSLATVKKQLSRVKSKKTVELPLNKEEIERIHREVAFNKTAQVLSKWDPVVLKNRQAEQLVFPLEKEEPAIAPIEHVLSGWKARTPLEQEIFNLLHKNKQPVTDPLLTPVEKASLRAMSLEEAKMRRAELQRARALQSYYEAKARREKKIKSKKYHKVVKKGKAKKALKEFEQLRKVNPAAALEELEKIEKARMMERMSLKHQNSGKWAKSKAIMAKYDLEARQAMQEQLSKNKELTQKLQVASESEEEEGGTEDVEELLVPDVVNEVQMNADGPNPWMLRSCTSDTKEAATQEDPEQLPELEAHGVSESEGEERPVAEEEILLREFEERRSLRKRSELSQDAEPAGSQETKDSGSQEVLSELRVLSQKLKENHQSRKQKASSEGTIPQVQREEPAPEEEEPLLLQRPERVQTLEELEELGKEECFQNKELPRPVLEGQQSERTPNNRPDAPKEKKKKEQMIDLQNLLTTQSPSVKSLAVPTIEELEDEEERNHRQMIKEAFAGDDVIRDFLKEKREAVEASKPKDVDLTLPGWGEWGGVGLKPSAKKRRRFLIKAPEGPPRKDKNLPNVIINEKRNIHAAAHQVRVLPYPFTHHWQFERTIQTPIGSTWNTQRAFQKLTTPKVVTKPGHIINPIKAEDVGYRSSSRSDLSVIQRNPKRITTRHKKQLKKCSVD
inactive: saracatinib -0.023 | sotrastaurin -0.017 | alvocidib 0.077 | Tubastatin A 0.163 | [1] 0.024 | defactinib 0.055 | rucaparib 0.15 | [2] 0.066 | encorafenib 0.124 | [3] 0.021 | [4] -0.114 | filanesib 0.336 | zotarolimus -0.022 | idasanutlin 0.161 | alisertib -0.077 | [5] -0.111 | gefitinib -0.062 | [6] -0.138 | lapatinib 0.156 | pictilisib -0.174

TMEM70 (UniProt Q9BUB7)
Chain of UniProt Q9BUB7 (Q9BUB7 whole entry, looked up): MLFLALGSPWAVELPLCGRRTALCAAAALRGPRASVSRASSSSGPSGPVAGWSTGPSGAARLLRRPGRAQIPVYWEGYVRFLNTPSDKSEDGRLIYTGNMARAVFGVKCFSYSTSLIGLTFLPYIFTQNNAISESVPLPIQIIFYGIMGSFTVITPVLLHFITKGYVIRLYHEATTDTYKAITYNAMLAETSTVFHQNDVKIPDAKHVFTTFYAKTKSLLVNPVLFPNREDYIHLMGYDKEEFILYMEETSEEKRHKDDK
inactive: saracatinib 0.106 | sotrastaurin 0.028 | alvocidib 0.015 | Tubastatin A 0.011 | [1] 0.142 | defactinib -0.004 | rucaparib -0.057 | [2] -0.001 | encorafenib 0.009 | [3] 0 | [4] -0.041 | filanesib -0.157 | zotarolimus -0.009 | idasanutlin -0.016 | alisertib 0.126 | [5] -0.118 | gefitinib -0.026 | [6] 0.106 | lapatinib -0.039 | pictilisib 0.059

VPS52 (UniProt Q8N1B4)
inactive: saracatinib -0.012 | sotrastaurin -0.107 | alvocidib -0.061 | Tubastatin A 0.074 | [1] -0.047 | defactinib -0.031 | rucaparib 0.121 | [2] -0.01 | encorafenib 0.02 | [3] -0.072 | [4] -0.003 | filanesib 0.017 | zotarolimus 0.044 | idasanutlin 0.088 | alisertib -0.069 | [5] 0.058 | gefitinib 0.014 | [6] -0.022 | lapatinib -0.043 | pictilisib -0.02

TMEM120A (UniProt Q9BXJ8)
Chain of UniProt Q9BXJ8 (Q9BXJ8 whole entry, looked up): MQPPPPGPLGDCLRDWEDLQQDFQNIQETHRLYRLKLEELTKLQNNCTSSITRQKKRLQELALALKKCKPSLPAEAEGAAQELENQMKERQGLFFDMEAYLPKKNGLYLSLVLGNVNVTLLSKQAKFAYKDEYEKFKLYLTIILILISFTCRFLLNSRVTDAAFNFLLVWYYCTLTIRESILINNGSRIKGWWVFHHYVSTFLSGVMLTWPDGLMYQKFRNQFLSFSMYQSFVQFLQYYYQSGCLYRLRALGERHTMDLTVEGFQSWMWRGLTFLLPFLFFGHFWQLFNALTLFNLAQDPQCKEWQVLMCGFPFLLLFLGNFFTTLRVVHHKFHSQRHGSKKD
active: rucaparib -0.559
inactive: saracatinib 0.036 | sotrastaurin -0.098 | alvocidib -0.084 | Tubastatin A 0.069 | [1] -0.013 | defactinib -0.104 | [2] -0.036 | encorafenib 0.184 | [3] -0.047 | [4] -0.2 | filanesib -0.049 | zotarolimus 0.038 | idasanutlin -0.217 | alisertib -0.08 | [5] -0.08 | gefitinib 0.113 | [6] -0.02 | lapatinib 0.06 | pictilisib -0.094

WDR47 (UniProt O94967)
Chain of UniProt O94967 (O94967 whole entry, looked up): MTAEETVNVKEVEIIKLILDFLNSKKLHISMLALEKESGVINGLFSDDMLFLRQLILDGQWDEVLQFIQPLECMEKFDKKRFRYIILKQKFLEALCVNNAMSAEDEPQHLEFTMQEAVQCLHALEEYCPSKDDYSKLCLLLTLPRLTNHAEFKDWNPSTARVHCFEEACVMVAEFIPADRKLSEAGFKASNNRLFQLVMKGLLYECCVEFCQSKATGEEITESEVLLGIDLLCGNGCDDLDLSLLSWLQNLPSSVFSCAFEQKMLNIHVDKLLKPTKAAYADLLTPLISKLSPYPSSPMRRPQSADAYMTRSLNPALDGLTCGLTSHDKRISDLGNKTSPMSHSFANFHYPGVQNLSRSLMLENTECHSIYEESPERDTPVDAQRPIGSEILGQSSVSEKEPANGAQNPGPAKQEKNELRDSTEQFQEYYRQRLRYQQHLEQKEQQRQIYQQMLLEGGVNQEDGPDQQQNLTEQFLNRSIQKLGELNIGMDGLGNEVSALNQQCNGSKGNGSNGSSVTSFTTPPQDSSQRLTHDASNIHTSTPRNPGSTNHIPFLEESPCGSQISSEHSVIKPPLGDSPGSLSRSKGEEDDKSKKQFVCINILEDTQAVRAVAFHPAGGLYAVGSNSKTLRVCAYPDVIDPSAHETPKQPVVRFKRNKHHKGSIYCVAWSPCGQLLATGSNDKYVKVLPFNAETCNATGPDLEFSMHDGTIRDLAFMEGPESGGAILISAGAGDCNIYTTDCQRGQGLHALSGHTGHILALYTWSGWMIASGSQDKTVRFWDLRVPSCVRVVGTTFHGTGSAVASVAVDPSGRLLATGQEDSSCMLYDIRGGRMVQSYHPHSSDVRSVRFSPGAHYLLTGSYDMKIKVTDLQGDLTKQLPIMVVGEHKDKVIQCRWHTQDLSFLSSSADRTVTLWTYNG
inactive: saracatinib -0.019 | sotrastaurin -0.008 | alvocidib -0.002 | Tubastatin A 0.039 | [1] 0.035 | defactinib 0.052 | rucaparib -0.071 | [2] -0.041 | encorafenib 0.045 | [3] -0.087 | [4] 0.057 | filanesib -0.014 | zotarolimus -0.006 | idasanutlin -0.071 | alisertib 0.21 | [5] -0.029 | gefitinib -0.001 | [6] 0.061 | lapatinib -0.007 | pictilisib 0.077
